From PubChem
Only some compounds are listed: those with a hit (about 7.6% of all), similar ones and a draw of the others.
M1 agonist: agonists of M1 muscarinic receptor. B-score at 10 µM. AID 626. hit rate 3% among 64,000. CHO-M1 cells, Fluo-4 calcium fluorescence, agonist mode; stronger effect = higher value;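 active = fluorescence rise, raw or as B-score row- and column-corrected plate score, outside the 99.7% band of its plate's samples, either direction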
PLAP activator: human PLAP activation. hit rate 1.2% among 96,000. activation fold at 20 µM. P05187. purified PLAP enzyme, luminescent substrate read-out; stronger effect = higher value; in the data active = activation fold above about 2
M1 antag: M1 muscarinic receptor (rat) antagonism. hit rate 3.4% among 64,000. B-score at 10 µM. AID 628. CHO-M1 cells, Fluo-4 calcium, ACh EC80 antagonist mode; stronger effect = lower value;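 active = calcium fluorescence response, raw or row-and-column corrected B-score, differing from the plate sample mean either way at a set confidence level, mostly lower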
Target sequence (P08482 whole entry, looked up): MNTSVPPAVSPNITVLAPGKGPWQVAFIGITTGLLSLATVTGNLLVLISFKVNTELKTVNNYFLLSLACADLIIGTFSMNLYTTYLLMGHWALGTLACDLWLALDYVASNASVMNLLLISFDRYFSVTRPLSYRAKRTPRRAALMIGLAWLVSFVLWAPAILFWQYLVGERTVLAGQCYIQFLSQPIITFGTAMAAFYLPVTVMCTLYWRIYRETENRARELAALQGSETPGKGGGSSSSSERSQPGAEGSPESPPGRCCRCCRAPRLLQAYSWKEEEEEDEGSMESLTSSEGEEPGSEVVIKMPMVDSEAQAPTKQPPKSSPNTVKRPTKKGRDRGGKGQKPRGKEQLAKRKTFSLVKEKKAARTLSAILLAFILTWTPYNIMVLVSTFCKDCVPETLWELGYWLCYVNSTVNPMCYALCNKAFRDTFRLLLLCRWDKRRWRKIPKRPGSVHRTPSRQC
Cav3 T inh: inhibitors of human Cav3.2 T-type calcium channel | O95180 | AID 449739 | hit rate 4% among 100,000 | B-score at 10 µM | Cav3.2-expressing cells, Fluo-4 calcium fluorescence FDSS; stronger effect = lower value;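 active = single-dose well whose peak fluorescence ratio is a statistical outlier from its plate by either plate-standardised score or position-corrected B-score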
* marks the source's active call; other numbers are inactive results; . = no result shown.

SMILES	M1 agonist	PLAP activator	M1 antag	Cav3 T inh
O=c1c2ccccc2nc2c3ccccc3c(NCCN3CCOCC3)nn12	.	1.7	.	-0.22
CCCCNC(=O)COC(=O)c1ccc(NS(=O)(=O)c2ccc3c(c2)OCCO3)cc1	.	1.3	.	0.67
c1ccc(-c2nnc(CSc3nc4ccccc4[nH]3)o2)cc1	0.082	2.2*	-0.85	0.23
Cc1oc(-c2ccc(Cl)cc2)nc1CN1CCCC(C(=O)N2CCc3ccccc32)C1 (stereo not drawn)	-0.12	.	-0.18	.
CCCn1c(SCC(=O)Nc2nonc2C)nnc1-c1ccoc1C	-0.18	1	0.19	1.1
Cn1c2c(c(=O)n(C)c1=O)C(c1cccc(Br)c1)C1C(=O)c3ccccc3C1=N2 (stereo not drawn)	1	.	0.43	.
Cc1snc(S(=O)(=O)/C(C#N)=N/Nc2cccc(C(F)(F)F)c2)c1C#N	.	1.5	.	-6.2*
COc1ccc(-n2c(NC(=O)c3ccc(Br)o3)c(C#N)c3nc4ccccc4nc32)cc1	.	1.3	.	.
COc1cc(S(=O)(=O)NCC2OCCc3ccccc32)ccc1-n1cnnn1 (stereo not drawn)	.	1	.	-0.31
CC1CCCC(C)N1CC(C)(C)NS(=O)(=O)c1ccc(Cl)cc1 (stereo not drawn)	.	0.6	.	-0.18
O=C(CSCc1cnn(-c2ccccc2)c1-n1cccc1)NCc1cccs1	0.88	0.9	-0.36	-6.3*
Clc1ccc(CSc2nnc(-c3cccnc3)n2Cc2ccco2)c(Cl)c1	-0.12	1.6	-0.66	-4
COc1cccc(C(=O)Nc2ccc(C)cc2)c1	-0.037	0.8	-0.056	0.25
CCC(C(=O)NCc1ccco1)N(C(=O)CNS(=O)(=O)c1ccccc1)c1ccc(OC)cc1 (stereo not drawn)	.	1.5	.	0.38
Cc1ccnc(NC(=O)C23CC4CC(CC(C4)C2)C3)c1	0.078	1	0.68	-6.1*
Cc1c(Cl)c([N+](=O)[O-])nn1Cc1ccc(C(=O)N/N=C\c2cccc(Br)c2)o1	.	1.3	.	-6.4*
O=C(O)C1C2C=CC(C2)C1C(=O)NCCc1cccc(Cl)c1 (stereo not drawn)	-0.28	.	0.42	-1
Cc1cccc(N2CCN(C(=O)CCc3nc4ccccc4[nH]3)CC2C)c1 (stereo not drawn)	.	2.2*	.	-0.48
CCCNC(=O)CC1Sc2ccccc2NC1=O (stereo not drawn)	0.55	0.9	-1	-0.15
CN(CC(=O)Nn1cnnc1)S(=O)(=O)c1ccc(Br)cc1	.	1	.	0.51
CC1(C)NC(=O)NC2(C)NC(=O)NC(C)(C)C12 (stereo not drawn)	0.82	0.8	-0.045	0.93
COc1ccc(-c2nnc3ccc(SCC(=O)N4CCN(c5ccccc5)CC4)nn23)cc1OC	6*	.	-0.13	.
COc1ccc(NC(=O)CN2CCN(S(=O)(=O)c3ccc(Cl)cc3)CC2)cc1	0.55	0.7	0.4	-0.87
CC(C)C(=O)N1CCC(CN=Cc2c(O)n(C3CCCCC3)c(=O)n(C3CCCCC3)c2=O)CC1	1.7	1.5	0.032	-11*
Nc1c(C(=O)C2CC2)sc2nc(-c3cccs3)cc(C(F)(F)F)c12	.	1.1	.	-7.9*
SMILES	M1 agonist	PLAP activator	M1 antag	Cav3 T inh
Cc1nnc(NC(=O)CN2C(=O)c3ccccc3S2(=O)=O)s1	-1	2.1*	0.42	0.95
CC1CCCCC1N1CN=C(Nc2nc3ccccc3s2)NC1 (stereo not drawn)	.	0.9	.	0.76
O=C(c1ccc2c(c1)OCCO2)C1CCN(S(=O)(=O)c2ccc(F)cc2)CC1	1	1.1	-0.8	-1.2
COc1cc(C(=O)N2CCC(NC(=O)C(Cc3ccc(C(C)C)cc3)NC(C)=O)CC2)cc(OC)c1OC (stereo not drawn)	.	1.5	.	-0.17
O=C(c1cc2cc(Br)cc(Br)c2oc1=O)N1CCCc2ccccc21	.	0.9	.	-0.28
N#Cc1ccccc1Cn1c(=O)n(C2CCCC2)c(=O)c2ccccc21	.	1.3	.	-5.1*
COc1ccc(-c2[nH]ncc2/C=N\NS(=O)(=O)c2ccc(Cl)cc2)cc1	.	1.1	.	-2
CNC(=S)N1N=C(c2ccc(C)cc2)CC1c1ccc(Cl)cc1 (stereo not drawn)	.	1.1	.	-6.2*
CC(C)C1Nc2ccc(S(N)(=O)=O)cc2C2C=CCC21 (stereo not drawn)	2.1*	1.2	-0.039	-0.88
COc1ccccc1-n1cnnc1SCC(=O)c1cc(C)n(Cc2cccs2)c1C	2	1.7	-1.6	-2.7
Cn1c(/N=C/c2cccs2)nc2ccccc21	1.2	1.2	-0.27	3*
Cc1ncc(CC(=O)n2cc(C(=O)c3cc(F)ccc3O)cn2)s1	.	0.9	.	-3.4*
CCOC(=O)c1[nH]cnc1C(=O)Nc1ccncc1	0.23	2.5*	0.068	0.19
O=C(/C=C/c1ccc(Cl)cc1)NCCSc1ccccc1	.	1	.	.
Cc1ccc(S(=O)(=O)n2nc(OC(=O)c3c(-c4ccccc4Cl)noc3C)cc2N)cc1	3.6	1	0.11	-7.4*
Cc1cc2nc(CCN(Cc3cccnc3)C(=S)Nc3ccccc3)[nH]c2cc1C	.	1.3	.	-0.66
N#Cc1ccccc1NCc1ccccc1	-0.38	0.9	-0.77	-0.46
O=C(C(Sc1ccccc1)c1ccccc1)N1CCN(c2ccccc2F)CC1 (stereo not drawn)	.	0.9	.	-4*
CCn1c(CNC(=O)COc2ccc(C(C)C)cc2)nnc1SCC(=O)Nc1ccccc1F	.	2*	.	-1.9
Oc1ccc2ccccc2c1/C=N/c1nc2c(s1)CCCC2	.	1.2	.	-0.042
Cc1ccc(C)c(N2CCN(S(=O)(=O)c3ccc4c(c3)CCC(=O)N4)CC2)c1	2	1	1.3	-2.9
COc1ccc(C(=O)NNC(=S)NC2CCCCC2)cc1OC	.	2.5*	.	0.59
O=C(Nc1nc2n(n1)C(c1ccc(Cl)cc1)CC(c1ccc(Cl)cc1)N2)c1ccco1 (stereo not drawn)	-0.32	1.5	0.15	-5.3*
CC(Oc1ccccc1)C(=O)N1CCC2(CC1)Oc1ccc(F)cc1C(=O)C21CC(c2ccccc2)=NO1 (stereo not drawn)	.	.	.	-4*
O=C(c1cc2ccccc2oc1=O)N(Cc1ccccc1)Cc1ccc2c(c1)OCO2	.	.	.	-6.1*
SMILES	M1 agonist	PLAP activator	M1 antag	Cav3 T inh
Cc1noc(C)c1S(=O)(=O)Nc1ccc(C(=O)N2CCN(c3cccc(Cl)c3)CC2)cc1	.	1.8	.	-2.4
COC(=O)c1ccc(CSc2nc3c(cnn3-c3ccc(C)cc3)c(=O)[nH]2)o1	-1.5	.	0.059	0.024
COc1ccccc1CNS(=O)(=O)c1c(C)[nH]c(=O)[nH]c1=O	.	0.9	.	0.95
Cc1ccc(-c2csc(NC(=O)c3cccc(N4C(=O)CCC4=O)c3)n2)o1	2.6	.	-0.33	-5.2*
O=C(Cn1ncc2c1-c1ccccc1OC2)Nc1nc2ccccc2s1	0.088	1.2	-0.09	-9.4*
Cc1cccn2c(=O)c3cc(C#N)c(=NC(=O)c4ccccc4)n(Cc4ccco4)c3nc12	19*	.	-0.72	.
Cn1c(=O)c(C(=O)Nc2ncccc2O)c(O)c2ccccc21	-0.63	2.2*	0.012	0.17
Cc1ccc(NC(=O)/C(=C\C=C\c2ccccc2)NC(=O)c2ccccc2)cc1	.	1	.	-5.3*
